{"source": "PubChem BioAssay (NCI)", "note": "Where “and” joins values, the source holds several entries; their conditions need not be identical. Equal values may be shown once. This is part of a sample that, as a whole, favours compounds with a hit. Of some 83,000 tested, about 20% had one in any assay.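 Cells were grown in 96-well plates and exposed to the test compound at a single concentration for 48 hours; results are reported as percent growth, with values below 10 considered active.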 Calls of active or inactive are those of the source."}
{"system": "MDA-MB-468 breast", "assay": "NCI-60 one-dose screen, 48 h (100 = growth as untreated, 0 = no growth, -100 = all killed)", "details": "10 µM unless noted"}
{"smiles": "O=C(NC(Cc1ccc(O)cc1)C(=O)N=Nc1c(O)[nH]c2ccccc12)c1ccccc1", "note": "(stereo not given)", "growth": "109% (inactive)"}
{"smiles": "c1cc(OCCN2CCCC2)ccc1CNc1ccc2nc(CCC3CCCCC3)[nH]c2c1", "growth": "43.6% (inactive)"}
{"smiles": "Cc1ccc(-n2c(=S)[nH]c3sc4c(c3c2=O)CCC(=O)C4)cc1", "growth": "51.1% (inactive)"}
{"smiles": "Cn1cnc([N+](=O)[O-])c1Sc1ncnc2nc[nH]c12", "growth": "-4.47% (active) and 77.7% (inactive)"}
{"smiles": "CCN1C(=O)N(CC)C2SC(N/N=C/c3ccccc3F)=NC21", "note": "(stereo not given)", "growth": "40.4% (inactive)"}
{"smiles": "COC(C(=O)[C@@H](O)[C@@H](C)O)[C@@H]1Cc2cc3cc(O[C@H]4C[C@@H](O[C@H]5C[C@@H](O)[C@H](O)C(C)O5)[C@H](O)C(C)O4)cc(O)c3c(O)c2C(=O)[C@H]1O[C@H]1C[C@@H](O[C@H]2C[C@@H](O[C@H]3C[C@@H](OC)[C@H](O)C(C)O3)[C@@H](O)C(C)O2)[C@H](O)C(C)O1", "note": "(stereo not given in full)", "growth": "59.3% (inactive)"}
{"smiles": "Cn1nc(C(C)(C)C)cc1NC(=O)Cc1ccc(/C=C2\\C(=O)Nc3ccccc32)cc1", "growth": "20% (inactive)"}
{"smiles": "O=C(Nc1cccc(-n2cc(-c3ccncc3)c(-c3ccc(Cl)c(O)c3)n2)c1)Nc1ccc(Cl)c(C(F)(F)F)c1", "growth": "-49.5% (active)"}
{"smiles": "O=C(CS)Nc1ccc2ccccc2c1", "growth": "108% (inactive)"}
{"smiles": "CC(C)=CC/C=C(/C)[C@H]1CC[C@]2(C)[C@@H]1CC[C@@H]1[C@@]3(C)CCC(=O)NC(C)(C)[C@@H]3CC[C@]12C", "growth": "-17.7% [100 µM] (active)"}
{"smiles": "CCN1CCC2(CC1)NC(=O)c1c(c3ccc(Cl)c(Cl)c3n1C)C2C#N", "note": "(stereo not given)", "growth": "-16.3% (active)"}
{"smiles": "CO[C@H]1CC(=O)n2c3ccccc3c3c4c(c5c6ccccc6n1c5c32)C(=O)NC4=O", "growth": "34.2% (inactive)"}
{"smiles": "NC(=N\\N=C/c1cccc([N+](=O)[O-])c1)/C(N)=N\\N=C/c1cccc([N+](=O)[O-])c1", "growth": "64.9% (inactive)"}
{"smiles": "CCOC(=O)c1noc2c1CCc1c-2cn(Cc2ccc(OC)cc2)c1-c1cc(OC)c(OC)c(OC)c1", "growth": "6.06% (active)"}
{"smiles": "Nc1nc(-c2ccc(Cl)cc2)cc(-c2cc3ccccc3oc2=O)n1", "growth": "94% (inactive)"}
{"smiles": "Fc1ccc(NCc2cn(-c3ccccc3)nc2-c2ccc(OCc3ccccc3)cc2)cc1Cl", "growth": "119% (inactive)"}
{"smiles": "COc1ccc(-n2cc(COc3ccc4c5ccnc(C)c5n(CC(C)C)c4c3)nn2)cc1", "growth": "35.3% (inactive)"}
{"smiles": "O=C(NO)c1ccc(Cn2c(=O)n(CCc3ccccc3)c(=O)c3ccccc32)cc1", "growth": "40.9% (inactive)"}
{"smiles": "Cc1cnc(SCc2ccc(Cl)cc2)[nH]c1=S", "growth": "110% (inactive)"}
{"smiles": "Cc1cc(Cl)c2c(Cl)ccc(Cl)c2n1", "growth": "105% (inactive)"}
{"smiles": "O=C1C2=C(Nc3cc([N+](=O)[O-])ccc3N2)OC1c1c2ccccc2cc2ccccc12", "note": "(stereo not given)", "growth": "37.3% (inactive)"}
{"smiles": "O=c1cc(-c2ccccc2)[nH]n1-c1nc2ccccc2[nH]1", "growth": "66.2% (inactive)"}
{"smiles": "COc1cc(C2NC(c3ccc(Cl)cc3)C(C)/C(=N/NC(N)=S)C2C)cc(OC)c1OC", "note": "(stereo not given)", "growth": "88% (inactive)"}
{"smiles": "C#C[C@]1(O)CC[C@H]2[C@@H]3CC=C4c5sc(Nc6cccc(F)c6)nc5CC[C@]4(C)[C@H]3CC[C@@]21C", "growth": "3.86% (active)"}
{"smiles": "CC(=O)Oc1csc(N(C(C)=O)c2cc(C(=O)O)cc(C(=O)O)c2)n1", "growth": "95.2% (inactive)"}
{"smiles": "COc1cc(-c2nn(-c3cccc(NC(=O)CN4CCOCC4)c3)cc2-c2cccnc2)ccc1Cl", "growth": "74.9% (inactive)"}
{"smiles": "OB(O)c1cccc(-c2nc3ccc4[nH]ncc4c3c3c2CCCC3)c1", "growth": "59.3% (inactive)"}
{"smiles": "C#CCOc1cccc(Nc2ncnc3c(NC(=O)CCl)cccc23)c1", "growth": "-66.7% (active)"}
{"smiles": "CCCCCCCCCCCCCCCCOP(=O)([O-])OCC[N+](C)(C)C", "growth": "-24% (active)"}
{"smiles": "CC(=O)Nc1ccc(CC[C@H]2CCC/C=C/[C@@H]3C[C@H](O)C[C@H]3[C@H](O)/C=C/C(=O)O2)cc1", "growth": "-23.5% (active)"}
{"smiles": "O=C1OC(c2ccccc2)C(O)=C1c1ccccc1", "note": "(stereo not given)", "growth": "108% (inactive)"}
{"smiles": "CC(C)C[C@H](NC(=O)/C=C/Cn1ccc2ccccc2c1=O)B(O)O", "growth": "-6.84% (active)"}
{"smiles": "c1ccc(-c2oc3ccccc3c2-c2ccccc2)cc1", "growth": "97.9% (inactive)"}
{"smiles": "C/C(=C\\CCc1ccsc1)CC/C=C(\\C)CCCN1CCC(CO)CC1", "growth": "-27.3% (active)"}
{"smiles": "C=C1C(=O)O[C@H]2[C@H]1CC/C(COC(=O)/C=C/C(=O)NCc1ccc(Cn3c(=O)sn(-c4ccccc4)c3=O)cc1)=C\\CC[C@@]1(C)O[C@@H]21", "growth": "-43.4% (active)"}
